Reference: PubChem BioAssay (NCI)
“And” between values parts separate entries of the source, which are not always exact repeats. Identical values can stand only once. Compounds without any hit were thinned out: in the full panel of roughly 83,000, 20% have a hit.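 Each cell line was grown in a 96-well plate and treated with one concentration of compound for 48 hours. Values below 10 were considered active.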 The source made the active and inactive calls.

Legend:
Assay in all cases: NCI-60 one-dose screen, 48 h (100 = growth as untreated, 0 = no growth, -100 = all killed)
Conditions in all cases: 10 µM unless noted
HCT-15 colon = system: HCT-15 colon
HT29 colon = system: HT29 colon
SNB-75 CNS = system: SNB-75 CNS
SNB-19 CNS = system: SNB-19 CNS
U251 CNS = system: U251 CNS
PC-3 prostate = system: PC-3 prostate
SK-MEL-5 melanoma = system: SK-MEL-5 melanoma
UACC-62 melanoma = system: UACC-62 melanoma
LOX IMVI melanoma = system: LOX IMVI melanoma
SK-MEL-2 melanoma = system: SK-MEL-2 melanoma
EKVX NSCLC = system: EKVX NSCLC
SN12C renal = system: SN12C renal
UO-31 renal = system: UO-31 renal
TK-10 renal = system: TK-10 renal
ACHN renal = system: ACHN renal
CAKI-1 renal = system: CAKI-1 renal
A498 renal = system: A498 renal
CCRF-CEM leukemia = system: CCRF-CEM leukemia
MOLT-4 leukemia = system: MOLT-4 leukemia
SK-MEL-28 melanoma = system: SK-MEL-28 melanoma

| SMILES | growth (HCT-15 colon) | growth (HT29 colon) | growth (SNB-75 CNS) | growth (SNB-19 CNS) | growth (U251 CNS) | growth (PC-3 prostate) | growth (SK-MEL-5 melanoma) | growth (UACC-62 melanoma) | growth (LOX IMVI melanoma) | growth (SK-MEL-2 melanoma) | growth (EKVX NSCLC) | growth (SN12C renal) | growth (UO-31 renal) | growth (TK-10 renal) | growth (ACHN renal) | growth (CAKI-1 renal) | growth (A498 renal) | growth (CCRF-CEM leukemia) | growth (MOLT-4 leukemia) | growth (SK-MEL-28 melanoma) |
| --- | --- | --- | --- | --- | --- | --- | --- | --- | --- | --- | --- | --- | --- | --- | --- | --- | --- | --- | --- | --- |
| COc1ccc2cc3[n+](cc2c1OC)CCc1cc2c(cc1-3)OCO2 | 105% (inactive) and 93.4% (inactive) | 93.8% (inactive) and 74.1% (inactive) | 85.5% (inactive) and 81% (inactive) | 38.6% (inactive) and 42.2% (inactive) | 25.2% (inactive) and 28.7% (inactive) | 60.1% (inactive) and 60.6% (inactive) | 7.33% (active) and 24.3% (inactive) | 54.8% (inactive) and 64.9% (inactive) | 83.6% (inactive) and 86.5% (inactive) | 90.7% (inactive) and 104% (inactive) | 26.3% (inactive) and 65.5% (inactive) | 30.2% (inactive) and 49.2% (inactive) | 76.3% (inactive) and 84.2% (inactive) | 137% (inactive) and 98.3% (inactive) | 91.2% (inactive) | 81.7% (inactive) and 89.8% (inactive) | 86.8% (inactive) and 90.8% (inactive) | 70.8% (inactive) and 67% (inactive) | 66% (inactive) and 54.8% (inactive) | – |
| CCC(C)C1(C2CCCC2)NC(=O)NC1=O (stereo unspecified) | 107% (inactive) and 102% (inactive) | 97.3% (inactive) and 108% (inactive) | 94.5% (inactive) and 103% (inactive) | 98.8% (inactive) and 99.7% (inactive) | 105% (inactive) and 108% (inactive) | 102% (inactive) and 95.2% (inactive) | – | 95.5% (inactive) and 96.8% (inactive) | 92.2% (inactive) | 94.2% (inactive) and 129% (inactive) | 108% (inactive) and 100% (inactive) | – | 86.3% (inactive) and 96.6% (inactive) | 92.4% (inactive) and 118% (inactive) | 111% (inactive) and 108% (inactive) | 112% (inactive) and 94% (inactive) | 108% (inactive) and 81.8% (inactive) | – | 91.2% (inactive) and 106% (inactive) | 109% (inactive) and 108% (inactive) |
| CC1=NN(c2ccccc2)C(=O)C1C(=O)c1ccccc1 (stereo unspecified) | 108% (inactive) | 107% (inactive) | 103% (inactive) | 95.1% (inactive) | 94.4% (inactive) | 87.9% (inactive) | 99.1% (inactive) | 99.2% (inactive) | 96.9% (inactive) | 96.6% (inactive) | 95% (inactive) | 108% (inactive) | 90.6% (inactive) | 107% (inactive) | 99.4% (inactive) | 95.9% (inactive) | – | 88.4% (inactive) | 95.8% (inactive) | – |
| COc1ccc(CCN(C)CCCC(C#N)(c2ccc(OC)c(OC)c2)C(C)C)cc1OC (stereo unspecified) | 94% (inactive) and 86.4% (inactive) and 101% (inactive) | 79.2% (inactive) and 74.7% (inactive) and 93.8% (inactive) | 65% (inactive) and -24.5% (active) and 86.8% (inactive) | 107% (inactive) and 101% (inactive) and 105% (inactive) | 90.4% (inactive) and 95.2% (inactive) and 99.9% (inactive) | 76.3% (inactive) and 68.4% (inactive) and 95.5% (inactive) | 94% (inactive) and 99.8% (inactive) and 101% (inactive) | 106% (inactive) and 97% (inactive) and 101% (inactive) | 92.3% (inactive) and 95.4% (inactive) and 92.7% (inactive) | 93.5% (inactive) and 109% (inactive) | 92.1% (inactive) and 90.3% (inactive) and 98.6% (inactive) | 92.7% (inactive) and 107% (inactive) and 109% (inactive) | 63.4% (inactive) and 86.6% (inactive) and 81.2% (inactive) | 97.1% (inactive) and 127% (inactive) and 95.8% (inactive) | 93.2% (inactive) and 95.8% (inactive) | 73% (inactive) and 79.3% (inactive) and 94.5% (inactive) | 56.5% (inactive) and 96.5% (inactive) and 75.5% (inactive) | – | 72.9% (inactive) and 83.8% (inactive) and 95.8% (inactive) | – |
| COc1ccc(-c2cn[nH]c2-c2cc(OC)c(OC)c(OC)c2)cc1N | 8.28% (active) and 13.1% (inactive) | 1.51% (active) and 10.1% (inactive) | 57.5% (inactive) and 20.3% (inactive) | 34.4% (inactive) and 34.1% (inactive) | 9.51% (active) and 19.3% (inactive) | 19.1% (inactive) and 27.2% (inactive) | -40.3% (active) and -49.2% (active) | – | 35.2% (inactive) and 28.5% (inactive) | 47.8% (inactive) and 62.1% (inactive) | 47.5% (inactive) and 44% (inactive) | 36.3% (inactive) and 28.5% (inactive) | 50.1% (inactive) and 34.7% (inactive) | 76.4% (inactive) and 91.4% (inactive) | 30.7% (inactive) and 29.4% (inactive) | 25.1% (inactive) and 22.9% (inactive) | -1.49% (active) | 22.1% (inactive) and 21.2% (inactive) | 16.3% (inactive) and 23.4% (inactive) | 49.7% (inactive) and 62.5% (inactive) |
| NC(=O)NO | 106% (inactive) and 72.2% (inactive) | 104% (inactive) and 70.3% (inactive) | 91.7% (inactive) and 60.3% (inactive) | 105% (inactive) and 69.6% (inactive) | 96.6% (inactive) and 65.5% (inactive) | 106% (inactive) and 72.6% (inactive) | 106% (inactive) and 80.5% (inactive) | 103% (inactive) and 74.6% (inactive) | 101% (inactive) and 59% (inactive) | 110% (inactive) and 94.1% (inactive) | 98.9% (inactive) and 59.5% (inactive) | 104% (inactive) and 71.5% (inactive) | 87.8% (inactive) and 48.8% (inactive) | 113% (inactive) and 85% (inactive) | 96.9% (inactive) and 67.5% (inactive) | 83.9% (inactive) and 77.2% (inactive) | 104% (inactive) and -7.21% (active) | 82.2% (inactive) and 68% (inactive) | – | – |
| O=C(c1ccc(Cl)cc1)C(NCCO)c1ccc(Cl)cc1 (stereo unspecified) | 99.7% (inactive) and 99% (inactive) | 109% (inactive) and 92.2% (inactive) | 90.1% (inactive) and 81.8% (inactive) | 101% (inactive) and 97.6% (inactive) | 95.9% (inactive) and 102% (inactive) | 81.9% (inactive) and 84.4% (inactive) | 91.9% (inactive) and 105% (inactive) | 85.3% (inactive) and 79.9% (inactive) | 94.8% (inactive) and 96.1% (inactive) | 102% (inactive) | 103% (inactive) | 99.6% (inactive) and 100% (inactive) | 80.6% (inactive) and 83.8% (inactive) | 105% (inactive) and 98.6% (inactive) | 120% (inactive) and 102% (inactive) | 102% (inactive) | 92.7% (inactive) and 110% (inactive) | 99.7% (inactive) and 129% (inactive) | 86.6% (inactive) and 96.6% (inactive) | – |
| Cc1ccc(NCSc2ccc(Cl)cc2)cc1 | 77.1% (inactive) and 90.7% (inactive) | 79.4% (inactive) and 75.7% (inactive) | 86% (inactive) and 91.7% (inactive) | 89.3% (inactive) and 90% (inactive) | 71.4% (inactive) and 79.1% (inactive) | 66.8% (inactive) and 62.3% (inactive) | 86.5% (inactive) and 102% (inactive) | 82.3% (inactive) and 85% (inactive) | 88.6% (inactive) and 95.2% (inactive) | 108% (inactive) and 93.6% (inactive) | 92.7% (inactive) and 77.3% (inactive) | 46.2% (inactive) and 42.7% (inactive) | 27% (inactive) and 14.7% (inactive) | 90.8% (inactive) and 78.2% (inactive) | 88.4% (inactive) and 99.6% (inactive) | 59.5% (inactive) | 62.5% (inactive) and 66.3% (inactive) | 17.8% (inactive) | 25.1% (inactive) and 47.8% (inactive) | – |
| COc1ccccc1/C=N\N=C(N/N=C/c1ccccc1OC)N/N=C/c1ccccc1OC | 55.9% (inactive) and 32.1% (inactive) | 23.7% (inactive) and 12.9% (inactive) | 86.7% (inactive) and 71.1% (inactive) | 59% (inactive) and 23.7% (inactive) | 39.3% (inactive) and 15.3% (inactive) | 41.2% (inactive) and 19.7% (inactive) | 69.8% (inactive) and -91.3% (active) | 55.5% (inactive) and 19.7% (inactive) | 28.6% (inactive) | 47.5% (inactive) and 31.8% (inactive) | 74.4% (inactive) and 48.3% (inactive) | 77.2% (inactive) and 28.4% (inactive) | 50.4% (inactive) and -10.3% (active) | 110% (inactive) and 57.7% (inactive) | 63.8% (inactive) and 40.6% (inactive) | 43.6% (inactive) and 33.7% (inactive) | 100% (inactive) and 72.2% (inactive) | 39.9% (inactive) and 23.4% (inactive) | 31.1% (inactive) and 8.9% (active) | – |
